Chlamy TAG – inducers of TAG accumulation in Chlamydomonas, primary screen, qHTS, Chlamydomonas reinhardtii | Nile Red fluorescence, 72 h | calls only at 10 µM (by protocol) | actives 0.84% (n = 44,000) | AID 1159537, 2015; call rule not given here;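 also: hits raise Nile Red signal meaning more stored TAG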
Calls only. The entries come from a sample that favours hits as a whole.

How did CCN1C(=O)CC(N2CCN(c3ccc(Cl)cc3)CC2)C1=O (stereo not given) do in these assays?
Chlamy TAG: inactive

Results for COc1ccc(C2Nc3ccccc3NC3=C2C(=O)CC(C)(C)C3)cc1Cn1cc([N+](=O)[O-])cn1 (stereo not given) ?
Chlamy TAG: inactive

How did CCCCSC1=C(C#N)C(c2cccc([N+](=O)[O-])c2)C(C(C)=O)=C(C)N1 (stereo not given) do in these assays?
Chlamy TAG: inactive

What do the screens show for `COc1cc(C)c(CN2CCCN(C)CC2)cc1C`?
Chlamy TAG: active

Results for CC(C)C(NS(=O)(=O)c1cccs1)C(C)C ?
Chlamy TAG: active

What do the screens show for `c1ccc(C2CCC(N3CCN(Cc4ccncc4)CC3)CC2)cc1` (stereo not given)?
Chlamy TAG: active

Results for Cc1cc(OCCCN2CCN(C)CC2)ccc1C(C)C ?
Chlamy TAG: inactive

How did Cc1cc2nsnc2c([N+](=O)[O-])c1C do in these assays?
Chlamy TAG: inactive

Results for CCOc1ccc(Br)cc1S(=O)(=O)N1CCN(c2ccc(F)cc2)CC1 ?
Chlamy TAG: inactive

How did Cc1ccc(S(=O)(=O)c2ccc(Oc3cccc(N)c3)cc2)cc1 do in these assays?
Chlamy TAG: inactive

Results for NC(=O)c1ccc(NC(=O)COc2ccc(Br)cc2Cl)cc1 ?
Chlamy TAG: inactive

What do the screens show for `COc1ccc(Cc2nnc(NC(=O)CSCc3ccccc3)s2)cc1OC`?
Chlamy TAG: inactive

How did Cc1cc(C(C)(C)C)ccc1OCCCN1CCN(C)CC1 do in these assays?
Chlamy TAG: inactive

Results for O=[N+]([O-])/C=C\c1ccc(-c2ccc(Br)cc2)o1 ?
Chlamy TAG: inactive

What do the screens show for `CCOc1ccccc1C(=O)NCCCC(=O)O`?
Chlamy TAG: inactive

Screens as filed in PubChem BioAssay.
